Of roughly 7,900 targets only a part is listed; those with a hit were picked by preference. About 0.6% of all pairs of compound and target were hits. A number with no mark means an inactive call.
Legend:
Experiment in all cases: log2 fold change, soluble protein after heating vs DMSO (PISA); higher = thermal stabilisation; K562 cells, 10 uM, 30 min; active = over 0.2 and 3.5 SD of the protein, either way, in both replicates (recomputed)
[1] = compound: CN1CCN(CCOc2cc(OC3CCOCC3)c3c(Nc4c(Cl)ccc5c4OCO5)ncnc3c2)CC1 [saracatinib]
Summary of the method: (§1)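 Soluble protein was quantified by TMTpro 16plex LC-MS/MS after channel sums were equalised. It was obtained as the supernatant after 21,000xg for 90 min from pooled aliquots of K562 cells (2×10^6 cells/mL, 10 μM compound, 30 min) heated for 3 min across 48°C-58°C and extracted in PBS with 0.5% NP-40 at 4°C. Thermal stability values are relative to control samples and come from duplicates. They are given as log2 fold changes.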

[2] = compound: CN1CCN(c2nc(C3=C(c4c[nH]c5ccccc45)C(=O)NC3=O)c3ccccc3n2)CC1 [sotrastaurin]
Summary of the method: as §1

[3] = compound: CN1CC[C@H](c2c(O)cc(O)c3c(=O)cc(-c4ccccc4Cl)oc23)[C@H](O)C1 [alvocidib]
Summary of the method: as §1

[4] = compound: CN1CCc2c(c3ccccc3n2Cc2ccc(C(=O)NO)cc2)C1 [Tubastatin A]
Summary of the method: as §1

[5] = compound: CNC(=O)C1=CC=CC=C1NC2=NC(=NC=C2Cl)NC3=C(C=C(C=C3)N4CCOCC4)OC
Summary of the method: as §1

[6] = compound: CNC(=O)c1ccc(Nc2ncc(C(F)(F)F)c(NCc3nccnc3N(C)S(C)(=O)=O)n2)cc1 [defactinib]
Summary of the method: as §1

[7] = compound: CNCc1ccc(-c2[nH]c3cc(F)cc4c3c2CCNC4=O)cc1 [rucaparib]
Summary of the method: as §1

[8] = compound: CNc1nc(-c2ccc3c(N)n[nH]c3c2)cc(N2C[C@@H](C(=O)NC3CCCCC3)CC[C@H]2C)n1
Summary of the method: as §1

[9] = compound: COC(=O)N[C@@H](C)CNc1nccc(-c2cn(C(C)C)nc2-c2cc(Cl)cc(NS(C)(=O)=O)c2F)n1 [encorafenib]
Summary of the method: as §1

[10] = compound: COC(=O)[C@H](CCSC)NC(=O)C1=C(C=C(C=C1)NC[C@H](CS)N)C2=CC=CC=C2
Summary of the method: as §1

Chain of UniProt Q9BRX2 (Q9BRX2 whole entry, looked up): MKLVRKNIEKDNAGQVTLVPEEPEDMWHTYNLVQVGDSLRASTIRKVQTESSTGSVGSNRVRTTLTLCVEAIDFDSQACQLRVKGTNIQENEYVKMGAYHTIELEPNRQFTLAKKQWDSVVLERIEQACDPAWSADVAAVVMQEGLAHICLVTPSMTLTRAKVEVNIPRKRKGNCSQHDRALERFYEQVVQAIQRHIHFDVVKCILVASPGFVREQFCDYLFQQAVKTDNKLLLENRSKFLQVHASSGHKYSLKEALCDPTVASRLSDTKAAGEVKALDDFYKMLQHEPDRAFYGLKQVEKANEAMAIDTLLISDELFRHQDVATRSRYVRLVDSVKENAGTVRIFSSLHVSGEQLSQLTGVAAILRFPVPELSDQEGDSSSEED
Chain of UniProt Q9NTI5 (Q9NTI5 whole entry, looked up): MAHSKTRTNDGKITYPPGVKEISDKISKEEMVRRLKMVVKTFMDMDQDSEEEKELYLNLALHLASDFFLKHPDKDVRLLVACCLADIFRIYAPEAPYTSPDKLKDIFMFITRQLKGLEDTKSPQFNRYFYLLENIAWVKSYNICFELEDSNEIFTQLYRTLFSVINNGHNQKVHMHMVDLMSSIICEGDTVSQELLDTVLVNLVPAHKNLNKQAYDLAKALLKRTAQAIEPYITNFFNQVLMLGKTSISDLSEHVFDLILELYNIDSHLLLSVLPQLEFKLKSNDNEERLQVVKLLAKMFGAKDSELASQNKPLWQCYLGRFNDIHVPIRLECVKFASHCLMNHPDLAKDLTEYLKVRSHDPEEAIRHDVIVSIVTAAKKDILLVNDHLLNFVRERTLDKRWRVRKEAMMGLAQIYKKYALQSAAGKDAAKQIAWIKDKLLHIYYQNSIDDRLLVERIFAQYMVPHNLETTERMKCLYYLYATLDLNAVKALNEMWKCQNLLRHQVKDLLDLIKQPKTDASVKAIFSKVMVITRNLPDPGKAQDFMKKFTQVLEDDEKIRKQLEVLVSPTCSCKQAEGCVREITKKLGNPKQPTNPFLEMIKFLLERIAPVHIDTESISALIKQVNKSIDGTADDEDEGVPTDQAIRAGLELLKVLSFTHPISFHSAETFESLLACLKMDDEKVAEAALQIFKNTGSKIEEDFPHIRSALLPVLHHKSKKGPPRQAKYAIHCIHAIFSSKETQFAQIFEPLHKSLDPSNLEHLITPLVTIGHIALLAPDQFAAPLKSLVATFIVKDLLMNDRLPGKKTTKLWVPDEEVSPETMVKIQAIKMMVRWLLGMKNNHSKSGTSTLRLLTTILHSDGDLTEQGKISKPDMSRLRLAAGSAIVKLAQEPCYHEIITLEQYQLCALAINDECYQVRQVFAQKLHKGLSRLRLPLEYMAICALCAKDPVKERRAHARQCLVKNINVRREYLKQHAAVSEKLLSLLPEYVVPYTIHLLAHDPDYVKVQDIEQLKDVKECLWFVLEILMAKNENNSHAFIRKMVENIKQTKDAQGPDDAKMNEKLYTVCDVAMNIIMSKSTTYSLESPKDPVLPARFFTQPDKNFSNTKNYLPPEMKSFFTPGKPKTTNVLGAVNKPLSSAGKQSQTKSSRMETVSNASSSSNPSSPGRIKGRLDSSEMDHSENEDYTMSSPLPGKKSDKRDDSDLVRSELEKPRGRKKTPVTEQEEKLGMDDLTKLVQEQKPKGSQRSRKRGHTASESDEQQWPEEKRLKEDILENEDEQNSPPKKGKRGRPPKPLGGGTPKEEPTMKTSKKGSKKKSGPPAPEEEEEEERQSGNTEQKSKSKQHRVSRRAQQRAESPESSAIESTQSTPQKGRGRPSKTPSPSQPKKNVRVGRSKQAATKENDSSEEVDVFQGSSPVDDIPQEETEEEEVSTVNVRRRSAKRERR
Chain of UniProt Q92871 (Q92871 whole entry, looked up): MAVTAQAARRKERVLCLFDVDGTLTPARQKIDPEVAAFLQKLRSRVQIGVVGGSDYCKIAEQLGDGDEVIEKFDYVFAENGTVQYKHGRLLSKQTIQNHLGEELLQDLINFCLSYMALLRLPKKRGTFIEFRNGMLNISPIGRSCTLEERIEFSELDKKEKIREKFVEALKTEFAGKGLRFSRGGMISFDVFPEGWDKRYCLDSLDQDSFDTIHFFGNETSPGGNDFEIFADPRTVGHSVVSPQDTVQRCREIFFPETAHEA
Chain of UniProt Q14181 (Q14181 whole entry, looked up): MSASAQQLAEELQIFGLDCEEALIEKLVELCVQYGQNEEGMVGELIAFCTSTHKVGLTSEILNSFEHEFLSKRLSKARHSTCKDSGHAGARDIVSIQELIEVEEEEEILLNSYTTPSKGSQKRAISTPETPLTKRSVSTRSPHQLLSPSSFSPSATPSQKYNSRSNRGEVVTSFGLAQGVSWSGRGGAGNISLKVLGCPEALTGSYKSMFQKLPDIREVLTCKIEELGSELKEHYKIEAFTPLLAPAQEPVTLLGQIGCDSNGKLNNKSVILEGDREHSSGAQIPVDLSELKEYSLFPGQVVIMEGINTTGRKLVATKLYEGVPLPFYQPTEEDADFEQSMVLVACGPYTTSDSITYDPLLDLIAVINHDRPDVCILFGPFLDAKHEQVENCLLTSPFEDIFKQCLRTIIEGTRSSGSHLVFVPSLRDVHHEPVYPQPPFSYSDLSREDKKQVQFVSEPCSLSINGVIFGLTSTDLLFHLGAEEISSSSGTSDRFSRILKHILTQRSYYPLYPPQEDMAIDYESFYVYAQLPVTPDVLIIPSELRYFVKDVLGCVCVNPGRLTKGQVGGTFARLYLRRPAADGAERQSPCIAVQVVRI
Chain of UniProt Q8TCG2 (Q8TCG2 whole entry, looked up): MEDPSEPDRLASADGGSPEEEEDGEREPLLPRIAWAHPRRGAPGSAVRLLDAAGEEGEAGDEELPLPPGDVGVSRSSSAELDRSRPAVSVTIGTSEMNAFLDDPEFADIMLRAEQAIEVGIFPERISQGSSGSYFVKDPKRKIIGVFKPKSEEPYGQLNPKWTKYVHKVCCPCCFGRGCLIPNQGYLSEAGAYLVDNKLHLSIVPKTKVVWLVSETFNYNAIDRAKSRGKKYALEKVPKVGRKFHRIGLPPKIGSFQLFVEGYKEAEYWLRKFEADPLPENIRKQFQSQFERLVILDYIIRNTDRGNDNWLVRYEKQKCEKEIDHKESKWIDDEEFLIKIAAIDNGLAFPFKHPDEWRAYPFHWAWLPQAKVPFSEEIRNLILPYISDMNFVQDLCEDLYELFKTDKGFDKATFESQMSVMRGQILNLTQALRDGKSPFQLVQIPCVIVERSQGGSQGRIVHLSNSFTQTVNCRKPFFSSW
Chain of UniProt Q13200 (Q13200 whole entry, looked up): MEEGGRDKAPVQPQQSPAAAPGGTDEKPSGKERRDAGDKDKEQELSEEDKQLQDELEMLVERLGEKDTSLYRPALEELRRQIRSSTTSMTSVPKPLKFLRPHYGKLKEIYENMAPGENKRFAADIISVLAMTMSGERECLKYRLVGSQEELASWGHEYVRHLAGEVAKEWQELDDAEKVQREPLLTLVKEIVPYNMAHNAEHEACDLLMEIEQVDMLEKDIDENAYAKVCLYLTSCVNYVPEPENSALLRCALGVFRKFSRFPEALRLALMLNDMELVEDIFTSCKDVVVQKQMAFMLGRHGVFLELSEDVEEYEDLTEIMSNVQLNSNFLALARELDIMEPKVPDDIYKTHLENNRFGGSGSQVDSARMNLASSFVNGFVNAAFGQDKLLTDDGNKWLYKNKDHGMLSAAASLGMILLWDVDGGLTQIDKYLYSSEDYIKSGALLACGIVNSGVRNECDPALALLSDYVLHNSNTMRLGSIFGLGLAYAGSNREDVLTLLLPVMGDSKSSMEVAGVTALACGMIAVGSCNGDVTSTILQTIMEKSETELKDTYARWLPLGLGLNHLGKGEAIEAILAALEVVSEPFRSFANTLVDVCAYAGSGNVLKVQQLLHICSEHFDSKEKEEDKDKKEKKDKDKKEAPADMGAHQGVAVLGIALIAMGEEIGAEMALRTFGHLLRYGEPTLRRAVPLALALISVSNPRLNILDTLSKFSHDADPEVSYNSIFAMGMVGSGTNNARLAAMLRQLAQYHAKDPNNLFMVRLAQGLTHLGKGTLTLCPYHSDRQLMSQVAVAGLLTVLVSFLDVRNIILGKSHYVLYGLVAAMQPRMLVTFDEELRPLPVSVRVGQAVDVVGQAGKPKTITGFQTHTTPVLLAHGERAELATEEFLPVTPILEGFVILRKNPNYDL
Chain of UniProt Q8TAP8 (Q8TAP8 whole entry, looked up): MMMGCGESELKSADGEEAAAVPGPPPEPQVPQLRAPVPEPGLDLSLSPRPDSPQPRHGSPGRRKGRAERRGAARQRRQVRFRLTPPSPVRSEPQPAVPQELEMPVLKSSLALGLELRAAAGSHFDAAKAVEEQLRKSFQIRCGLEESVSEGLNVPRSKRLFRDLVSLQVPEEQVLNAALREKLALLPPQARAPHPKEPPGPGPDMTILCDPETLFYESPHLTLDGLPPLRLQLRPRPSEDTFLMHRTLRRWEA

Row | Target | log2 fold change [1] | log2 fold change [2] | log2 fold change [3] | log2 fold change [4] | log2 fold change [5] | log2 fold change [6] | log2 fold change [7] | log2 fold change [8] | log2 fold change [9] | log2 fold change [10]
1 | PUM1 isoform 3 (UniProt Q14671) | -0.01 | -0.023 | -0.059 | 0.004 | -0.019 | -0.078 | 0.082 | -0.039 | -0.01 | 0.001
2 | POLR2G (UniProt P62487) | 0.041 | -0.016 | 0.328 (active) | -0.045 | 0.003 | 0.154 | 0.039 | 0.042 | -0.016 | -0.03
3 | PDCD4 (UniProt Q53EL6) | -0.008 | 0.138 | -0.113 | 0 | 0.177 | -0.243 | -0.113 | 0.114 | 0.073 | -0.097
4 | POLD1 (UniProt P28340) | 0.018 | -0.052 | -0.121 | 0.055 | -0.01 | -0.115 | -0.004 | -0.004 | 0.131 | -0.029
5 | PCBP1 (UniProt Q15365) | 0.009 | -0.073 | -0.119 | 0.013 | -0.015 | -0.151 | -0.015 | 0.03 | 0.052 | -0.034
6 | PLBD2 (UniProt Q8NHP8) | 0.033 | 0.031 | 0.006 | 0.01 | 0.029 | -0.025 | -0.115 | -0.008 | 0.005 | 0.038
7 | PLIN2 (UniProt Q99541) | -0.033 | -0.243 | 0.01 | 0.015 | 0.026 | -0.006 | -0.012 | -0.001 | 0.002 | 0.047
8 | PPP1R12A (UniProt O14974) | -0.048 | -0.054 | -0.187 | 0.01 | -0.052 | -0.187 | -0.012 | -0.197 | 0.057 | -0.043
9 | PTPN12 (UniProt Q05209) | 0.085 | -0.148 | 0.007 | 0.064 | 0.063 | 0.006 | 0.047 | -0.04 | 0.076 | -0.088
10 | PTGR2 (UniProt Q8N8N7) | 0.021 | 0.009 | 0.015 | 0.046 | -0.052 | -0.025 | 0.007 | 0.136 | -0.107 | -0.043
11 | PTPA (UniProt Q15257) | 0.009 | 0.068 | -0.06 | -0.029 | -0.036 | -0.033 | -0.045 | -0.012 | 0.012 | 0.003
12 | PDE4DIP isoform 4 (UniProt Q5VU43) | -0.028 | -0.064 | 0.017 | 0.064 | -0.065 | 0.021 | -0.057 | 0.007 | -0.015 | 0.035
13 | PI4K2B (UniProt Q8TCG2) | -0.067 | 0.04 | -0.05 | 0.028 | -0.016 | 0.003 | 0.097 | -0.096 | -0.148 | -0.099
14 | PMPCA (UniProt Q10713) | -0.026 | -0.007 | -0.101 | -0.007 | 0.007 | -0.086 | -0.022 | 0.052 | -0.027 | -0.022
15 | PRKACB isoform 2 (UniProt P22694) | -0.013 | -0.119 | -0.014 | -0.035 | -0.101 | 0.004 | 0.002 | 0.018 | 0.011 | 0.022
16 | PPP1R35 (UniProt Q8TAP8) | 0.034 | -0.011 | -0.03 | 0.035 | -0.029 | -0.007 | 0.019 | -0.109 | 0.072 | 0.052
17 | PDCD6IP (UniProt Q8WUM4) | -0.11 | -0.227 | -0.132 | 0.048 | 0.034 | -0.141 | 0.119 | 0.055 | 0.138 | -0.048
18 | PSME4 (UniProt Q14997) | -0.006 | -0.035 | -0.051 | 0.025 | -0.027 | 0.037 | -0.023 | 0.067 | 0.066 | -0.029
19 | PRPF40A (UniProt O75400) | -0.026 | -0.099 | -0.171 | 0.103 | -0.197 | -0.219 | 0.029 | -0.03 | 0.026 | -0.024
20 | PEX16 isoform 2 (UniProt Q9Y5Y5) | 0.038 | -0.02 | -0.141 | 0.021 | -0.053 | -0.106 | 0.042 | -0.04 | 0.001 | 0.05
21 | PDS5B (UniProt Q9NTI5) | -0.134 | 0.039 | -0.097 | 0.14 | -0.169 | -0.101 | -0.088 | 0.014 | 0 | 0.032
22 | QRICH1 (UniProt Q2TAL8) | -0.019 | -0.076 | -0.127 | 0.156 | -0.036 | -0.271 | -0.008 | -0.004 | 0.097 | 0.169
23 | POLA2 (UniProt Q14181) | 0.035 | -0.055 | -0.15 | 0.051 | 0.096 | -0.254 | -0.125 | 0.039 | 0.06 | -0.038
24 | PARP1 (UniProt P09874) | -0.025 | -0.104 | -0.004 | 0.037 | 0.094 | -0.089 | 1.05 (active) | 0.038 | 0.079 | -0.04
25 | PELO (UniProt Q9BRX2) | -0.079 | -0.218 | -0.066 | 0.121 | -0.122 | -0.058 | 0.299 | 0.148 | 0.137 | 0.061
26 | PRIM1 (UniProt P49642) | -0.109 | -0.111 | -0.007 | 0.042 | 0.116 | -0.107 | 0.084 | 0.051 | 0.153 | -0.082
27 | PMM1 (UniProt Q92871) | 0.006 | 0.094 | -0.011 | -0.018 | -0.315 (active) | -0.007 | 0.095 | 0.028 | -0.017 | -0.023
28 | PSMD2 (UniProt Q13200) | -0.047 | -0.029 | 0.048 | -0.014 | -0.033 | 0.061 | 0.035 | 0.01 | 0.051 | 0.012
29 | PRKCE (UniProt Q02156) | -0.02 | -0.425 (active) | -0.143 | -0.052 | 0.075 | -0.133 | -0.043 | 0.006 | 0.037 | -0.06
30 | PRKCG (UniProt P05129) | 0.011 | -0.373 | -0.076 | -0.025 | 0.088 | -0.015 | -0.021 | -0.164 | 0.19 | -0.02
